Screens as filed in PubChem.
An excerpt weighted towards active compounds, which were near 3.9% of everything screened.
AHR act = human AHR activation | P35869 | AHR-responsive luciferase reporter cells, luminescence | activation, % at 5 µM | 320,000 tested, 2.5% active | AID 2796; in the data active means activation above about 47%;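 further: 0% = vehicle wells and 100% = reference agonist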
PLCb3 inh = inhibitors of human phospholipase C beta3; 370,000 tested, 0.18% active; Purified PLC-beta3, fluorogenic substrate, fluorescence; inhibition, % at 12.2 µM; in the data active means inhibition above about 11%;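 further: 0% = median of compound wells on plate and 100% = full blocker control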
Yeast superoxide = lowers age-related superoxide in aged yeast cells. S. cerevisiae aged cells, superoxide DHE fluorescence; stronger effect = lower value. superoxide response (% of plate mean), % at 10 µM. 330,000 tested, 0.18% active. AID 2690;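 active means superoxide response under a set limit, about three screen SD below normal, cut at about 65% in these data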;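 further: yeast aged for seven days with compound at 30 °C before DHE staining; 100% = average MFI of all compound-treated wells on the plate with controls excluded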
sPLA2-III inh = Inhibits HGIII-sPLA2 liposome hydrolysis, primary screen; AID 743126; QFRET BODIPY PC-A2 liposome hydrolysis, fluorescence; inhibition, % at 12.2 µM; 370,000 tested, 0.56% active;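 active means inhibition above mean plus 3 SD of compounds lying within the high and low control bounds, cut at about 19% in these data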;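 further: 0% = median of test compound wells and 100% = no enzyme DMSO wells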
HIF act = HIF pathway transcriptional activation; U2OS HRE-luciferase reporter, luminescence; normalized: DMSO 0%, desferrioxamine 100%; activation, % at 7.5 µM (by protocol); 300,000 tested, 0.32% active; AID 1910;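 active means mean activation of at least 10% of the iron chelator positive control signal, with at least half of replicates also reaching 10%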
PLC-gamma1 inh = blocks human PLC-gamma1 enzyme activity; P19174; purified PLC-gamma1, fluorogenic substrate, fluorescence; inhibition, % at 12.2 µM; 370,000 tested, 0.84% active; in the data active means inhibition above about 9.5%
AHR act cf = confirmation of human aryl hydrocarbon receptor activators; shares compounds with AHR act; activation, % at 9 µM; AID 2845; 2,300 tested, 87% active; human cells, AHR-responsive luciferase reporter, luminescence; in the data active means activation above about 49%;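 further: HepG2 hepatoma cells carrying a DRE-driven firefly luciferase reporter; 0% = vehicle wells and 100% = reference agonist wells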
PXR counter = PXR activation, counter-screen for AHR activators; shares compounds with AHR act; cell-based PXR reporter, luciferase luminescence; activation, % at 11.6 µM; 2,300 tested, 88% active; in the data active means activation above about 11%;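 further: human hepatoma DPX-2 cells expressing full-length human PXR; 0% = DMSO and 100% = reference agonist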
Target sequence (O75469 whole entry, looked up): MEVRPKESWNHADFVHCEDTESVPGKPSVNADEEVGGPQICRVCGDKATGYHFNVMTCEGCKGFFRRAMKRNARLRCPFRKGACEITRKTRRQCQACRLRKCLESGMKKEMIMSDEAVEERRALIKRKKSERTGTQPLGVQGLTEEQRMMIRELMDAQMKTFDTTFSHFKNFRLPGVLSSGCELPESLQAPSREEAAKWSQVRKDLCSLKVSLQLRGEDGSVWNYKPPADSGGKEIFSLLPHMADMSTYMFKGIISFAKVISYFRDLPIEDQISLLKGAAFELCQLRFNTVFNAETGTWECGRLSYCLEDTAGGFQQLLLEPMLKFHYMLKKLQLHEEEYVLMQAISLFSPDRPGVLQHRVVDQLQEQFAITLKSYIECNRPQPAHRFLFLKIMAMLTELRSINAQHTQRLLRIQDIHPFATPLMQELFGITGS
* = called active by the depositor; i = inactive; x = not tested or not shown.

SMILES	AHR act	PLCb3 inh	Yeast superoxide	sPLA2-III inh	HIF act	PLC-gamma1 inh	AHR act cf	PXR counter
Cc1cccc(C)c1NC(=O)C(c1ccccc1)N1CCC(c2ccccc2)CC1 (stereo not given)	x	1	x	1	x	0	x	x
COc1cc2[nH]c(=S)n(Cc3ccco3)c(=O)c2cc1OC	82*	-3	124	12	0	-2	84*	72*
COc1ccc(-c2cc(C(=O)N3CCN(S(=O)(=O)c4ccc(C)cc4)CC3)[nH]n2)cc1	111*	-1	92	15	0	3	2	13*
CC(=O)Nc1ccc(S(=O)(=O)NCC2CCN(C(=O)C(=O)c3cc4ccccc4o3)CC2)cc1	x	-3	x	-9	x	-2	x	x
COc1cccc(NC(=O)NC2CCCCN(Cc3ccccc3C)C2=O)c1 (stereo not given)	x	0	x	-7	x	5	x	x
COc1cc(/C=C(\C#N)c2nc3ccccc3[nH]2)ccc1OC(=O)c1ccco1	100*	-333	91	-16	2	-264	29	14*
COc1ccc(OC)c(C(=O)c2c(C)oc3cc([N+](=O)[O-])c(O)c([N+](=O)[O-])c23)c1	-3	-3	i	-15	-1	5	x	x
C/C(=N/NC(=O)c1ccco1)c1cccc(NC(=O)c2ccc(C)o2)c1	9	3	113	3	4	-1	x	x
COc1cccc2c1[C@H](/C=C/c1ccccc1)[C@@H]([C@H](O)COC(C)=O)OC2	x	2	x	-7	x	1	x	x
O=C(Nc1ccccc1C(=O)O)c1ccc(NC(=O)C2CC2)cc1	-1	-10	106	-6	-1	-2	x	x
COC(=O)Cc1ccc(NC(=S)Nc2ccccn2)cc1	1	4	102	8	1	2	x	x
O=S(=O)(Nc1ccccc1)c1ccc(-c2csnn2)cc1	1	-3	108	-10	-1	9	x	x
O=C(Nc1ccc(OC(F)(F)F)cc1)c1ccc2nc[nH]c2c1	96*	-4	105	-11	1	3	137*	12*
Cc1cc(C)n(-c2nc3c(c(=O)[nH]c(=O)n3C)n2CC(O)c2ccccc2)n1 (stereo not given)	80*	4	90	-1	0	-3	78*	45*
CC(=O)Nc1sc2c(c1-c1cc3ccccc3o1)CCNC2	x	-42	x	-2	x	-32	x	x
CC(C)C(=O)Nc1ccc(Cl)cc1-c1nc2ccccc2[nH]c1=O	79*	-11	95	8	0	-4	76*	12*
C=CCOC(=O)c1[nH]c2c(c1C)C(=O)CC(c1ccco1)C2 (stereo not given)	103*	x	101	x	3	x	23	195*
CN1CCN(CCCNC(=O)c2cc3c(-c4ccc(Cl)cc4)nn(C)c3s2)CC1	98*	-17	116	11	x	-14	102*	x
COc1ccc(C(=O)O/N=C(\N)c2ccccc2)c(OC)c1	97*	4	116	-1	-3	3	56*	4
CCOC(=O)c1c(C)[nH]c(C(=O)COC(=O)c2oc3ccc(OC)cc3c2C)c1C	3	-2	81	3	-1	-2	x	x
COc1ccc(OC)c2c1C(=O)C(Cl)=C(Cl)C2=O	137*	-20	132	2	-6	-10	-4	-7
Cc1cccc(NC(=O)c2nc[nH]c2C(=O)N(C)CCO)c1	x	-7	x	1	x	-3	x	x
O=[N+]([O-])c1ccc(-c2cn(-c3ccccc3F)c(=S)[nH]2)cc1	21	-6	96	0	2	0	x	x
CCOC(=O)C1(Cc2ccc(OC)cc2)CCN(C(=O)c2cc3ccccc3[nH]2)CC1	105*	-5	105	-14	0	-6	89*	40*
Cc1ccccc1/C=c1\s/c(=C\C(=O)C(C)(C)C)[nH]c1=O	119*	-3	107	-6	2	-10	76*	105*
SMILES	AHR act	PLCb3 inh	Yeast superoxide	sPLA2-III inh	HIF act	PLC-gamma1 inh	AHR act cf	PXR counter
Cc1ccc2nc(SCc3nc4c(cnn4-c4ccccc4)c(=O)[nH]3)[nH]c2c1	121*	-3	91	-14	0	-3	29	37*
C=CCNC(=S)N/N=C/c1cn(C)c2ccccc12	95*	-3	92	10	1	-2	74*	167*
Cc1nc2ccc(NC(=O)c3oc4ccc(F)cc4c3C)cc2s1	86*	x	123	x	x	x	121*	20*
N#C/C(=C\Nc1ccc2cn[nH]c2c1)c1nc(-c2ccccc2)cs1	x	1	x	3	0	-2	x	x
N#CC1CCN(c2nc(-c3ccc(Br)cc3)cs2)CC1	x	-8	x	-1	x	-5	x	x
CC(C)(C)c1ccc(-c2nnc(SCC(=O)Nc3ccc(S(=O)(=O)Nc4nccs4)cc3)n2-c2ccc(Cl)cc2)cc1	x	-4	x	-73	x	2	x	x
COCCNC(=O)C1(C)CCCN(Cc2ccc(Oc3ccccc3)cc2)C1 (stereo not given)	x	2	x	-1	x	0	x	x
COc1ccc(NC(=O)CSc2nnc3ccc(-c4ccncc4)nn23)cc1OC	1	-7	101	4	0	1	x	x
Cc1ccc(-c2nn(CCC(N)=O)c(=O)c3ccccc23)cc1	0	x	118	x	-1	x	x	x
Cc1ccsc1/C=N/n1c(-c2ccccc2)n[nH]c1=S	80*	-1	112	12	0	-2	68*	46*
O=C(CN1C2=NCCN2c2ccccc21)C12CC3CC(CC(C3)C1)C2	82*	0	111	-18	0	3	48*	58*
Cc1ccccc1C(=O)NC1CCCCN(Cc2cccc(F)c2)C1=O (stereo not given)	x	2	x	-4	x	1	x	x
C/C(=N\NC(=S)Nc1cccc(C)c1)c1ccccc1	84*	0	101	-1	-28	-2	111*	42*
COCCNC(=O)c1c(N)n(-c2ccccc2)c2nc3ccccc3nc12	16	i	109	-1	0	-414	x	x
O=C(c1cn(-c2ccc(Cl)c(Cl)c2)nn1)C1CC1	84*	-7	94	0	3	2	125*	29*
Cn1cc(/C=C2\SC(=O)N(c3ccccc3)C2=O)c2ccccc21	99*	-1	108	4	2	0	69*	20*
CC(=O)Nc1ccc(/C=N/Nc2nc3ccccc3[nH]2)cc1	157*	-40	93	6	2	-36	107*	13*
COc1ccc(CC(=O)Nc2cc(S(=O)(=O)N3CCOCC3)ccc2N2CCOCC2)cc1OC	x	0	x	18	x	-4	x	x
O=C(Nc1ccc(Cl)cc1)c1cc(S(=O)(=O)Nc2ccccn2)ccc1Cl	0	-6	126	-5	0	0	x	x
COc1cccc(C#Cc2c(C=O)n(C)c3ccccc23)c1	110*	-41	94	4	x	-37	130*	43*
c1cc(CSc2nnc(-c3ccc4c(c3)OCO4)o2)ccn1	88*	2	106	2	3	4	52*	24*
COc1ccc(C2=CC(=O)C[C@H](c3ccc4c(c3)OCO4)C2)cn1	29	-6	105	-8	x	-5	x	x
CCCS(=O)(=O)NC(=O)C1(C)CCN(C(=O)c2nc(C)oc2C)C1 (stereo not given)	x	3	x	-2	x	3	x	x
